This is a sample that favours compounds with a hit; in the whole collection about 0.78% have one here.
PINK1 expr mod: A Quantitative High throughput Screen to Identify Chemical Modulators of PINK1 Expression; Potency, µM (highest dose often 76.6 µM), hits mostly activators; actives 0.2% (n = 410,000); PINK1 immunofluorescence, high-content cytometry, 24 h; active = well fitted activation curve with a large enough effect; inconclusive = small, poorly fitted or top-dose-only effect; cell line not stated here; also: nearly all actives have a fitted effect of over 65% in size
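Measures PINK1 amount and localization on or inside mitochondria by immunofluorescence. Stable cells get compounds at 5 concentrations for 24 hours before fixation and staining; CCCP controls included.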
GLS inhibitor: qHTS for Inhibitors of Glutaminase (GLS); Glutaminase kidney isoform, mitochondrial (Homo sapiens), O94925; GLS enzymatic activity, qHTS titration; Potency, µM (doses to about 45.5 µM), usual class: inhibitors; actives 0.21% (n = 410,000); AID 624170, 2012
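Compounds were pin-transferred onto hKGA, after which L-glutamine (1 mM solution) and a detection mix of glutamate oxidase, HRP and Amplex Red were added. Initial and 30 min RT fluorescence reads were collected.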
PGK inhibitor: qHTS Assay to Find Inhibitors of Phosphoglycerate Kinase; Phosphoglycerate kinase, glycosomal (Trypanosoma brucei brucei), P07378; PGK/GAPDH coupled, Kinase-Glo luminescence, 60 min; Potency, µM (titrated, usually from 57.5 µM), hits mostly inhibitors; actives 0.043% (n = 380,000); also: nearly all actives have a fitted effect of over 60% in size
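Luminescent ATP detection (Kinase-Glo Plus) follows a 60-minute room-temperature incubation, with wells lacking PGK as controls. Buffer: 100 mM TEA (pH 7.6), 5 mM MgCl2, 0.01% Tween-20. Coupling enzyme GAPDH (100 nM final) supplies unstable 1,3-BPG in-well.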
PI4K2A block: qHTS for small molecular inhibitors of PI4K2A | purified PI4K2A, ADP-Glo luminescence, 1 h; hits give low values | actives 0.13% (n = 420,000) | Phosphatidylinositol 4-kinase type 2-alpha (Homo sapiens), Q9BTU6 | activity change, negative = inhibition, % at 76.9 µM; in the data active = activity change below about -50%; inconclusive = mostly about -30% to -49%
Target sequence (Q9BTU6 whole entry, looked up): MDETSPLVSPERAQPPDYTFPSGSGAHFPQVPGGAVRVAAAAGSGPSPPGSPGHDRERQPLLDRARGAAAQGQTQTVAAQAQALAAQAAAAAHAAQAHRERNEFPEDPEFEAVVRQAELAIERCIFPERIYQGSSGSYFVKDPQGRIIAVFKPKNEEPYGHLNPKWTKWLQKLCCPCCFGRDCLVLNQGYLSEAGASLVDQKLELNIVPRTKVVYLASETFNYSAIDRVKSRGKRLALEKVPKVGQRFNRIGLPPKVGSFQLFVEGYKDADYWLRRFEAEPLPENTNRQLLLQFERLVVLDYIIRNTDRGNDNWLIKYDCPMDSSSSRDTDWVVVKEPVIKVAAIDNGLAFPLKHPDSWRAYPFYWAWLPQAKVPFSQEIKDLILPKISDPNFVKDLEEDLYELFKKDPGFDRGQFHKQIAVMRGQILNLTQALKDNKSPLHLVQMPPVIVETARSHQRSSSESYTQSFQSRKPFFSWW
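In this quantitative HTS, ADP production by PI4K2A was quantified luminescently after 1 h at ambient temperature; 100 microM adenosine served as plate-quality control.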
CCT chaperon mod: High-Throughput Screening for Modulators of Cytosolic Chaperonin Activity. purified chaperonin ATPase assay, HTRF ADP detection, 30 min. activity change, % (concentration not given with the values), hits read low. actives 0.3% (n = 360,000); in the data active = activity change below about -30%
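TRiC at 40 or 20 nM final (batch-dependent) in 30 mM Tris pH 7.4, 100 mM KCl, 5 mM MgCl2, 1 mM DTT, with compound at single 76 uM and 10 uM ATP, 30 min at 37 deg C. ADP detected by HTRF Transcreener, 665/615 ratio.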
Hits are given with their value; - = inactive; ? = inconclusive; . = no result shown. Unless noted, calls follow the shape of the dose curve; as a rule, active = well fitted curve in the direction sought with a large enough effect; inconclusive = small, poorly fitted or top-dose-only effect, or another doubt; inactive = no such curve, though single readings can be large; an effect the other way counts as inactive or inconclusive.

SMILES	PINK1 expr mod	GLS inhibitor	PGK inhibitor	PI4K2A block	CCT chaperon mod
O=c1c(-c2ccccc2)nc2cnc(Nc3ccccc3)nc2n1C[C@H]1CCCO1	-	.	.	.	.
COc1ccc(NC2CC(=O)N(c3cc([N+](=O)[O-])ccc3C)C2=O)cc1 (centres undefined)	-	7.1µM	-	-	-
O=C(O)C1=CC(=C(c2ccc(O)c(C(=O)O)c2)c2ccc(O)c(C(=O)O)c2)C=CC1=O	-	.	.	-86	.
CO[C@H]1[C@H](NC(=O)c2ccsc2)c2ccccc2C12CCN(Cc1cc(Cl)ccc1O)CC2	-	.	.	.	.
CC(=O)c1ccc(OCc2cc(C(=O)N3CCC(c4ccncc4)CC3)no2)cc1	-	-	-	-	-49.4
COc1ccnc2c1c(=O)n(Cc1ccccc1Cl)c(=O)n2C	-	13µM	-	-	-
CC(=O)c1ccc(-c2ccc3c4c(ccc3c2)OC(CNC(=O)[C@@H]2CCCN2C(C)=O)C4)s1 (some centres undefined)	-	.	.	.	.
Cc1c(C(=O)NCC2CCCN(C)C2)cnn1-c1ncc2c(n1)-c1ccccc1CCC2 (centres undefined)	-	.	.	.	.
CCOC(=O)c1sc(NC(=S)NC(=O)c2ccc(OC)cc2)nc1C	-	-	-	-	-52
Cc1cc(C)cc(OCCn2ccnc2)c1	-	-	-	-	-73
Cc1ccccc1CN1CCN(Cc2ccccc2C(F)(F)F)CC1	10µM	-	-	-	-
O=c1c2ccccc2c(C=NCCCN2CCOCC2)c(O)n1Cc1ccccc1	-	-	-	-	-
CCc1cc(C(=O)NCC2Cc3cc(C)cc(-c4cc(C(C)=O)ccc4F)c3O2)n(C)n1 (centres undefined)	-	.	.	.	.
COc1cccc(CNC(=O)c2c(OC)cc(=O)n3c2CCN(C(=O)c2cc(C)ccc2C)CC3)c1	-	.	.	.	.
COCCN1CCn2c(nc3cc(NC(=O)NC4CCCCC4)ccc32)C1	-	-	-	-	-
CCOc1cccc(CNc2ccc(O)cc2)c1OCc1ccc(Cl)cc1Cl	-	-	-	-57.7	-
Cc1nn(C)c(C)c1N1C(=O)c2cccc3c(N)ccc(c23)C1=O	-	-	-	-	-
COc1ccc(C2=NS(=O)(=O)N(C)C(C(=O)N3CCC(C(N)=O)CC3)=C2)cc1	-	-	-	-	-67
N#Cc1c(NC(=O)c2ccccc2Cl)n(Cc2ccccc2)c2nc3ccccc3nc12	?	-	-	-50	-
COCCNS(=O)(=O)c1ccc(-c2ccc(Cl)cc2)cc1	-	-	-	-	-40.0
O=C(Nc1ncc([N+](=O)[O-])s1)c1cccc([N+](=O)[O-])c1	14.1µM	-	-	-	-
COc1ccc(C(=O)NC(=S)Nc2nc(C)c(C(=O)N(C)C)s2)cc1	-	-	-	-	-
COc1cc2c(cc1OC)[C@@H](Cc1cc(OC)c(OC)c(OC)c1)[N@+](C)(CCCOC(=O)CC/C=C/CCC(=O)OCCC[N@+]1(C)CCc3cc(OC)c(OC)cc3[C@H]1Cc1cc(OC)c(OC)c(OC)c1)CC2	.	-	.	.	.
COc1ccc(OC)c(NC(=O)CSc2nnc(C)n2Cc2ccccc2)c1	-	-	-	-	-49
COC(=O)Cn1cc(/C=N/NC(=O)c2ccc(C#N)cc2F)c2ccccc21	11.2µM	-	-	-	-
SMILES	PINK1 expr mod	GLS inhibitor	PGK inhibitor	PI4K2A block	CCT chaperon mod
COc1ccc(C(=O)Nc2noc3ccccc23)cc1	-	-	.	-73.1	.
COc1cc(OC)c(OC)cc1CN1CCCC(n2cc(C(=O)N3CCCCC3)nn2)C1 (centres undefined)	-	.	.	.	.
O=c1c(=O)n(O)c2ccccc2n1O	.	13µM	-	-	-
CC(NC(=O)c1cccnc1)c1nnc2n1CCN(Cc1ccc(-c3ccccc3)cc1)CC2 (centres undefined)	-	.	.	.	.
CCC(=O)NNC(=O)CCC(=O)Nc1ccc(C)cc1C	-	-	-	-	-
NNC(=O)c1cc2c(ccc3ccccc32)o1	-	22.4µM	-	-	-
O=C(CC1Nc2ccccc2NC1=O)Nc1cc(Cl)cc(Cl)c1 (centres undefined)	8.9µM	-	-	-	-
CC(=O)c1ccc(NC(=O)CN2C(=O)CCc3cc(S(=O)(=O)N4CCC(C)CC4)ccc32)cc1	-	-	25.1µM	-	.
Cc1cc(C)c(S(=O)(=O)c2cccc(Cl)c2)c(Cl)n1	-	-	-	-	-
O=[N+]([O-])c1cc(Cl)ccc1N1CCCCC1	-	-	-	-	-
CCOc1ccc(CCNC(=O)c2cccc(N3CCCC3=O)c2)cc1OCC	-	-	-	-	-
COc1ccccc1C1CN(CC(=O)N[C@H]2CCCCNC2=O)Cc2ccccc2O1 (some centres undefined)	-	.	.	.	.
Cc1cccc(Nc2n[nH]c(=S)s2)c1C	.	-	-	-	-
COCCNS(=O)(=O)c1ccc(-c2ccc(S(=O)(=O)NCCOC)cc2)cc1	-	-	-	-	-
COC(=O)C(O)(NC(=O)c1ccncc1)C(F)(F)F (centres undefined)	-	-	-	-	-
COc1ccc(-c2nn(-c3ccccc3)cc2/C=C2/SC(=S)N(CCC(=O)O)C2=O)cc1	-	-	20µM	-	-
CC[N+](C)(C)c1ccc(/C=C/c2ccc3ccccc3n2)cc1	5.01µM	.	.	.	.
Cc1ccc[n+](CC2OCc3ccccc3CO2)c1	-	-	-	-	-
COc1ccc(CCn2c(C)cc3c(c2=O)C(c2ccncc2)C(C#N)=C(N)O3)cc1OC (centres undefined)	-	-	-	-	-36
O=C1Nc2ccccc2/C1=C/c1cccnc1	-	-	-	-	-
O=c1c2ccccc2c(C=NCCCN2CCOCC2)c(O)n1Cc1ccc2c(c1)OCO2	-	-	-	-	-37.9
Nc1ccc(C(=O)O)cc1	-	-	-	-	-
O=C(Nc1ccc(N2CCCCCC2)cc1)c1ccccc1Cl	-	-	-	-	-
Cc1c(C(=O)NCC(C)C)sc2ncnc(NCC3CCCO3)c12 (centres undefined)	-	.	.	.	.
